In the supplement of paper PMC8728848:
Only a selection was taken, and the strongest signals are over-represented in it overall.

Experiments:
Test in all cases: glycan array binding signal (z-score within array); higher = stronger binding
Settings in all cases: glycan notation: IUPAC condensed, linker removed
[1] = target: GlcNAc(b1-3)Gal(b1-4)GlcNAc(b1-3)Gal(b1-4)GlcNAc(b1-2)[GlcNAc(b1-3)Gal(b1-4)GlcNAc(b1-3)Gal(b1-4)GlcNAc(b1-6)]Man(a1-6)[GlcNAc(b1-3)Gal(b1-4)GlcNAc(b1-3)Gal(b1-4)GlcNAc(b1-2)Man(a1-3)]Man(b1-4)GlcNAc(b1-4)[Fuc(a1-6)]GlcNAc
Summary of the method: (§1)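 Arrays were curated from the Consortium for Functional Glycomics database, 3228 in total, and kept only where the protein sequence was available. Binding is expressed as a within-array Z-score. This score was averaged across arrays of the same protein sequence at different concentrations or buffers and across linkers, and negative values can be read as non-binding.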

[2] = target: GlcNAc(b1-3)Gal(b1-4)GlcNAc(b1-3)Gal(b1-4)GlcNAc(b1-3)Gal(b1-4)GlcNAc(b1-3)Gal(b1-4)GlcNAc(b1-2)Man(a1-3)[GlcNAc(b1-3)Gal(b1-4)GlcNAc(b1-3)Gal(b1-4)GlcNAc(b1-3)Gal(b1-4)GlcNAc(b1-3)Gal(b1-4)GlcNAc(b1-2)Man(a1-6)]Man(b1-4)GlcNAc(b1-4)GlcNAc
Summary of the method: as §1

[3] = target: GlcNAc(b1-3)Gal(b1-4)GlcNAc(b1-6)[GlcNAc(b1-3)]Gal(b1-4)GlcNAc
Summary of the method: as §1

[4] = target: GlcNAc(b1-4)[GlcNAc(b1-6)]GalNAc
Summary of the method: as §1

[5] = target: Man(a1-2)Man(a1-2)Man(a1-3)Man
Summary of the method: as §1

[6] = target: Man(a1-2)Man(a1-2)Man(a1-6)[Man(a1-3)]Man
Summary of the method: as §1

[7] = target: Man(a1-2)Man(a1-3)[Man(a1-2)Man(a1-6)]Man(a1-6)[Man(a1-2)Man(a1-2)Man(a1-3)]Man
Summary of the method: as §1

[8] = target: Man(a1-3)[Man(a1-6)]Man(a1-6)[Man(a1-2)Man(a1-3)]Man(b1-4)GlcNAc(b1-4)GlcNAc
Summary of the method: as §1

[9] = target: Neu5Ac(a2-3)Gal(b1-3)GlcNAc(b1-4)Gal(b1-4)Glc
Summary of the method: as §1

[10] = target: Neu5Ac(a2-3)Gal(b1-3)[Neu5Ac(a2-6)]GalNAc
Summary of the method: as §1

[11] = target: Neu5Ac(a2-3)Gal(b1-4)GlcNAc(b1-3)GalNAc
Summary of the method: as §1

[12] = target: Neu5Ac(a2-3)Gal(b1-4)GlcNAc6S
Summary of the method: as §1

[13] = target: Neu5Ac(a2-3)Gal(b1-4)[Fuc(a1-3)]GlcNAc(b1-3)Gal(b1-4)GlcNAc
Summary of the method: as §1

[14] = target: Neu5Ac(a2-3)Gal(b1-4)[Fuc(a1-3)]GlcNAc6S
Summary of the method: as §1

[15] = target: Neu5Ac(a2-3)GalNAc(b1-4)GlcNAc
Summary of the method: as §1

[16] = target: Neu5Ac(a2-3)[GalNAc(b1-4)]Gal(b1-4)GlcNAc
Summary of the method: as §1

[17] = target: Neu5Ac(a2-6)Gal(b1-4)GlcNAc(b1-2)Man
Summary of the method: as §1

[18] = target: Neu5Ac(a2-6)Gal(b1-4)GlcNAc(b1-2)Man(a1-3)[GlcNAc(b1-2)Man(a1-6)]Man(b1-4)GlcNAc(b1-4)GlcNAc
Summary of the method: as §1

[19] = target: Neu5Ac(a2-6)Gal(b1-4)GlcNAc(b1-2)Man(a1-3)[Man(a1-6)]Man(b1-4)GlcNAc(b1-4)GlcNAc
Summary of the method: as §1

[20] = target: Neu5Ac(a2-6)Gal(b1-4)GlcNAc(b1-2)Man(a1-6)Man(b1-4)GlcNAc(b1-4)GlcNAc
Summary of the method: as §1

[21] = target: Neu5Ac(a2-6)Gal(b1-4)GlcNAc(b1-2)Man(a1-6)[Man(a1-3)]Man(b1-4)GlcNAc(b1-4)GlcNAc
Summary of the method: as §1

[22] = target: Neu5Ac(a2-6)Gal(b1-4)GlcNAc(b1-2)[Neu5Ac(a2-6)Gal(b1-4)GlcNAc(b1-4)]Man(a1-3)[GlcNAc(b1-4)][Neu5Ac(a2-6)Gal(b1-4)GlcNAc(b1-2)[Neu5Ac(a2-6)Gal(b1-4)GlcNAc(b1-6)]Man(a1-6)]Man(b1-4)GlcNAc(b1-4)GlcNAc
Summary of the method: as §1

B1: GS7807P-bth-537-23-537 (Bacteroides thetaiotaomicron) (protein)
chain: NYENINSNPYEAPDLSADGYALGSAMNNLAGCVVSPDVNTAQFTDCLLGGPLGGYFADSNAGFTETISNFNPKDDWSRVFLKSDKIIPTLYSNLTQVKLVSQNTNDPVPYAIAQVIKVAAMHRVTDAFGPIPYSQIGANGEIATPYDSQEVTYNTFFDELNAAIATLNENSNEQLVPTADYIYKGDVKKWIRFANSLKLRLAIRIAYANPVKAQQMAEEAVNPANGGVIESNADNATWNYFETSQNPIYVATRYNQVQTSDHGGVPCLTGGDTHAAADIICYMNGYKDNRREKFFTKSEWAGQDYVGMRRGIVIPELKTTGHKYSGVNIAPTSPLYWMNAAEVAFLRAEGQAVFNFSMGGTAESFYNQGIRLSFEQWGADGVEDYLKDDVNKPTAYTDPAGTNTYQNALSNITIKWNDSADKEEKQERIIVQKWIANWQLGNEAWADFRRTGYPKLIPVKENKSGGVVDSEKGARRMPYPLDEFVSNKANVEYAIANYLHGADNMATDVWWASKK
[1]
  glycan array binding signal (z-score): 19.1
[2]
  glycan array binding signal (z-score): 0.265
[3]
  glycan array binding signal (z-score): -0.326
[4]
  glycan array binding signal (z-score): -0.32
[5]
  glycan array binding signal (z-score): -0.398
[6]
  glycan array binding signal (z-score): -0.343
[7]
  glycan array binding signal (z-score): -0.267
[8]
  glycan array binding signal (z-score): 2
[9]
  glycan array binding signal (z-score): -0.398
[10]
  glycan array binding signal (z-score): -0.387
[11]
  glycan array binding signal (z-score): -0.371
[12]
  glycan array binding signal (z-score): -0.377
[13]
  glycan array binding signal (z-score): 0.04
[14]
  glycan array binding signal (z-score): -0.338
[15]
  glycan array binding signal (z-score): -0.329
[16]
  glycan array binding signal (z-score): -0.363
[17]
  glycan array binding signal (z-score): -0.32
[18]
  glycan array binding signal (z-score): -0.356
[19]
  glycan array binding signal (z-score): 1.81
[20]
  glycan array binding signal (z-score): 0.297
[21]
  glycan array binding signal (z-score): 5.2
[22]
  glycan array binding signal (z-score): -0.083
